Experiments:
Assay in all cases: log2 ratio of Biotin-Ahx-Ub-VS probe labelling (fragment/DMSO); higher = less target engagement (more negative = stronger competition), active = hit call of the paper (q ≤ 0.05, log2 ratio ≤ -1)
Conditions in all cases: compound concentration: 200 uM; treatment time: 3 h
USP42 = target: T1, USP42 (UniProt Q9H9J4)
T1 sequence (whole entry): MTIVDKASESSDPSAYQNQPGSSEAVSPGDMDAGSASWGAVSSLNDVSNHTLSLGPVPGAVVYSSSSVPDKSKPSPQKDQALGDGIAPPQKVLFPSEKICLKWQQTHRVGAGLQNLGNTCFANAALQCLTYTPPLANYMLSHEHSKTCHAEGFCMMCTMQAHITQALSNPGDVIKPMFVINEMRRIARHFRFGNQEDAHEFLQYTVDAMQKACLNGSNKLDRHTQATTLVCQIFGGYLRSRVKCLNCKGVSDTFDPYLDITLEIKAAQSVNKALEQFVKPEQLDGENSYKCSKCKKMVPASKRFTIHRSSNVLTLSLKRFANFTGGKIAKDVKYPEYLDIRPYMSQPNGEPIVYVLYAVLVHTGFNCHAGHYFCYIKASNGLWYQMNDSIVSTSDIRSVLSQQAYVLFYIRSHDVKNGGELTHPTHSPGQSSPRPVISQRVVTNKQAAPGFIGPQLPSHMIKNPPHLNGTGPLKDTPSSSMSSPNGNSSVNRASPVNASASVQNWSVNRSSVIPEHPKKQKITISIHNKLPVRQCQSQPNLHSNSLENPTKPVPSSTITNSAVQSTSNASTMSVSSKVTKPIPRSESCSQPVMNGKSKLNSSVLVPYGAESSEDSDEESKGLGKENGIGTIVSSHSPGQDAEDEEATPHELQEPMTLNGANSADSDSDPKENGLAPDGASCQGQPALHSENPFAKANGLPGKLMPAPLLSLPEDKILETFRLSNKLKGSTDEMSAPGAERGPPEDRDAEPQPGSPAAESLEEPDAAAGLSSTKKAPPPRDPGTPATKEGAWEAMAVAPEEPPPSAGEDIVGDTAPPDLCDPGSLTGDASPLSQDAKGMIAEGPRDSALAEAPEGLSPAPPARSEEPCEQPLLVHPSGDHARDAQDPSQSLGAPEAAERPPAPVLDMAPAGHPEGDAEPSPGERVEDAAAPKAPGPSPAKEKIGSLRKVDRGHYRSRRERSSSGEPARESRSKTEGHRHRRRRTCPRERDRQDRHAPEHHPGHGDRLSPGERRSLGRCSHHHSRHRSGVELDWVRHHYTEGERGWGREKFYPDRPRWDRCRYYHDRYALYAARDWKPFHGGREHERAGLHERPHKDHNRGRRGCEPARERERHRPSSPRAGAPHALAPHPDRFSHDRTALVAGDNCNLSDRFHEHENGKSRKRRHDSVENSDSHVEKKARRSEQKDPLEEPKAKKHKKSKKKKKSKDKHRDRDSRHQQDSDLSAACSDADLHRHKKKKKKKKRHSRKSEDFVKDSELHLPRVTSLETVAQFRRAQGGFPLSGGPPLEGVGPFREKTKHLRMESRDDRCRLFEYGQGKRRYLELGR
In short: (§1)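 Each value is an average log2 ratio of fragment to vehicle, tested by unpaired t-test. The underlying Spectronaut label-free quantities were global-median-normalised, and only proteins with ≥2 unique peptides were included. Triplicate HEK293T lysate samples (495 µg) were exposed to fragment at 200 µM or vehicle for 3 h, then to Biotin-Ahx-Ub-VS at 0.5 µM final for 1 h, before NeutrAvidin enrichment of labelled DUBs, LysC and trypsin digestion, and diaPASEF LC-MS/MS.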

USP46 = USP46 (UniProt P62068)
In short: as §1

USP47 = target: T2, USP47 (UniProt Q96K76)
T2 sequence (whole entry): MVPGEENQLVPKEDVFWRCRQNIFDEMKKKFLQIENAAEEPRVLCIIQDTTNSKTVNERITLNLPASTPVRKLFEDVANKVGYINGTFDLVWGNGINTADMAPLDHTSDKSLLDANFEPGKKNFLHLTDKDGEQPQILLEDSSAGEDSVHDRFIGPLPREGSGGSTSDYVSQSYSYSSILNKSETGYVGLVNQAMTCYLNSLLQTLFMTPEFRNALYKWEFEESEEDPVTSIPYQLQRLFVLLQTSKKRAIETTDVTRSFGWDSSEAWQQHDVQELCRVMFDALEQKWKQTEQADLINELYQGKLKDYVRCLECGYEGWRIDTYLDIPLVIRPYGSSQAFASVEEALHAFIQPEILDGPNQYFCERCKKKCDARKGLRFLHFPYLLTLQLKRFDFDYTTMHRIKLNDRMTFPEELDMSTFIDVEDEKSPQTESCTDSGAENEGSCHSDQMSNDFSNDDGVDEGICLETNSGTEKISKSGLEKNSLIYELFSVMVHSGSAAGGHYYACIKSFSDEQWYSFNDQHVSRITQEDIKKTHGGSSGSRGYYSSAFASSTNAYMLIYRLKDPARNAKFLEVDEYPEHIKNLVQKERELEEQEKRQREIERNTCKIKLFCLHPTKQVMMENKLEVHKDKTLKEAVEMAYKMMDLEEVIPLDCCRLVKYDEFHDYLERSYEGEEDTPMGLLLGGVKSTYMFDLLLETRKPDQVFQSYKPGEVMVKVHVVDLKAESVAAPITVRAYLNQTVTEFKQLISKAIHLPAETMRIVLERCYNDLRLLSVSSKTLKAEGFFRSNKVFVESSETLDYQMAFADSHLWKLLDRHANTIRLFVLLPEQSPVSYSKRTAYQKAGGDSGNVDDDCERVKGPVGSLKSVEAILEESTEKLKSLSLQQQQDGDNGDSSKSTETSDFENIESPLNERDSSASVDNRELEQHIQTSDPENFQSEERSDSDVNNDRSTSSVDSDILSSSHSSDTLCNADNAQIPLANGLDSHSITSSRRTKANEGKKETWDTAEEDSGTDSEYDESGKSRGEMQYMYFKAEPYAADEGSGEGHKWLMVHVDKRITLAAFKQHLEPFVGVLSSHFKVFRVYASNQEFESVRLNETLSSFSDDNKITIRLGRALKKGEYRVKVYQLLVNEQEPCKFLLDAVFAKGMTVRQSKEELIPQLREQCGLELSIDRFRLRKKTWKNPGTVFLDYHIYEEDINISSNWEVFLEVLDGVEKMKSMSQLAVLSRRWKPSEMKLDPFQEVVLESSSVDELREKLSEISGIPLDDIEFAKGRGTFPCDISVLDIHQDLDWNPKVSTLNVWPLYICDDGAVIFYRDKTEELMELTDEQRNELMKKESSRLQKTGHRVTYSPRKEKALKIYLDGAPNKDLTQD
In short: as §1

USP48 = target: T3, USP48 (UniProt Q86UV5)
T3 sequence (whole entry): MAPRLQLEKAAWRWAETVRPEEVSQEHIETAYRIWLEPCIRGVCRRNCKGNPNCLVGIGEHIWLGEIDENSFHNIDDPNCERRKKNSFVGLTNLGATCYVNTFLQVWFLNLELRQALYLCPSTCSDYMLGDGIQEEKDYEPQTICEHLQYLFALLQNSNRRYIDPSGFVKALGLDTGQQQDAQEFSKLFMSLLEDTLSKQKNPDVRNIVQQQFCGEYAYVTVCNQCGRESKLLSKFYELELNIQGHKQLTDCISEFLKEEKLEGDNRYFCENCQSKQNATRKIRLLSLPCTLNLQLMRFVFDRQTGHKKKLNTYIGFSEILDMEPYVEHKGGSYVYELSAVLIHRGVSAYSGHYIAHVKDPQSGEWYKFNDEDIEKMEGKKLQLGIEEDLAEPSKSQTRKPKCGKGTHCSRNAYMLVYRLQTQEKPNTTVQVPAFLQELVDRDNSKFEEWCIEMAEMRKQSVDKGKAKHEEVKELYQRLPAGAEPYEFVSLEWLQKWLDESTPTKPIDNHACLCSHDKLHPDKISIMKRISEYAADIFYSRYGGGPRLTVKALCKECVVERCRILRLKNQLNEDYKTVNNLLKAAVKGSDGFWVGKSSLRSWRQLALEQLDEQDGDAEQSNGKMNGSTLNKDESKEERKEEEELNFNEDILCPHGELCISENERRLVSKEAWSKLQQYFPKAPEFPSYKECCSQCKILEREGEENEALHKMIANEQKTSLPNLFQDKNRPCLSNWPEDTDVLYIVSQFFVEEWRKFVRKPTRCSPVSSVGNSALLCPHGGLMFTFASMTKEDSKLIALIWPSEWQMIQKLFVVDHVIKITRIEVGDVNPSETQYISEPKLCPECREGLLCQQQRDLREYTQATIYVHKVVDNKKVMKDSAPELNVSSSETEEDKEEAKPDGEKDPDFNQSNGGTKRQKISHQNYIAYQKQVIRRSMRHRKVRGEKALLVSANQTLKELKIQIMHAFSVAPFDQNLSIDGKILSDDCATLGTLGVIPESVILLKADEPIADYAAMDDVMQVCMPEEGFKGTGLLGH
In short: as §1

USP5 = target: T4, USP5 (UniProt P45974)
T4 sequence (whole entry): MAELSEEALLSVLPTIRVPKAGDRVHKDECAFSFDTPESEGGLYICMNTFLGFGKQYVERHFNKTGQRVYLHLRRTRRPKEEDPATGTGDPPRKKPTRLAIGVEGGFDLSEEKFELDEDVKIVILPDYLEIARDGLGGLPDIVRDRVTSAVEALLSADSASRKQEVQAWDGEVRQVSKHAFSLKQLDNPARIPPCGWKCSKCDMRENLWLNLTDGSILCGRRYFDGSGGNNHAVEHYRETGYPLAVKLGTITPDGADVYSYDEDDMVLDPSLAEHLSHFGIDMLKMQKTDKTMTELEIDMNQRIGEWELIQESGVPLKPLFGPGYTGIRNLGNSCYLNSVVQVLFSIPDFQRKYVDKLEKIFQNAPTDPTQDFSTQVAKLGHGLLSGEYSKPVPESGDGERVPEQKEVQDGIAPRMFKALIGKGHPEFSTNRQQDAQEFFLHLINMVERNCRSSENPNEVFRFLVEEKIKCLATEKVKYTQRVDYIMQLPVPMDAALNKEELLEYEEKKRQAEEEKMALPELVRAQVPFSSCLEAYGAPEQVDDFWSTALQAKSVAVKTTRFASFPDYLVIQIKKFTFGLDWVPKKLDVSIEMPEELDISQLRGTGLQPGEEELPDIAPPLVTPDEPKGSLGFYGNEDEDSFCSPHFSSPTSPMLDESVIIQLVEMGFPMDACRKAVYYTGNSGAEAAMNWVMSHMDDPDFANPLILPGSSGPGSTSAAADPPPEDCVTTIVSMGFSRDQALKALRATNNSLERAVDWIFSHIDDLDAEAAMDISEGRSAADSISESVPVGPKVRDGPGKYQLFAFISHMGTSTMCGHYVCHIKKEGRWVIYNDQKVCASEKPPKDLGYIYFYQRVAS
In short: as §1

USP54 = USP54 (UniProt Q70EL1)
In short: as §1

USP7 = USP7 (UniProt Q93009)
In short: as §1

USP8 = target: T5, USP8 (UniProt P40818)
T5 sequence (whole entry): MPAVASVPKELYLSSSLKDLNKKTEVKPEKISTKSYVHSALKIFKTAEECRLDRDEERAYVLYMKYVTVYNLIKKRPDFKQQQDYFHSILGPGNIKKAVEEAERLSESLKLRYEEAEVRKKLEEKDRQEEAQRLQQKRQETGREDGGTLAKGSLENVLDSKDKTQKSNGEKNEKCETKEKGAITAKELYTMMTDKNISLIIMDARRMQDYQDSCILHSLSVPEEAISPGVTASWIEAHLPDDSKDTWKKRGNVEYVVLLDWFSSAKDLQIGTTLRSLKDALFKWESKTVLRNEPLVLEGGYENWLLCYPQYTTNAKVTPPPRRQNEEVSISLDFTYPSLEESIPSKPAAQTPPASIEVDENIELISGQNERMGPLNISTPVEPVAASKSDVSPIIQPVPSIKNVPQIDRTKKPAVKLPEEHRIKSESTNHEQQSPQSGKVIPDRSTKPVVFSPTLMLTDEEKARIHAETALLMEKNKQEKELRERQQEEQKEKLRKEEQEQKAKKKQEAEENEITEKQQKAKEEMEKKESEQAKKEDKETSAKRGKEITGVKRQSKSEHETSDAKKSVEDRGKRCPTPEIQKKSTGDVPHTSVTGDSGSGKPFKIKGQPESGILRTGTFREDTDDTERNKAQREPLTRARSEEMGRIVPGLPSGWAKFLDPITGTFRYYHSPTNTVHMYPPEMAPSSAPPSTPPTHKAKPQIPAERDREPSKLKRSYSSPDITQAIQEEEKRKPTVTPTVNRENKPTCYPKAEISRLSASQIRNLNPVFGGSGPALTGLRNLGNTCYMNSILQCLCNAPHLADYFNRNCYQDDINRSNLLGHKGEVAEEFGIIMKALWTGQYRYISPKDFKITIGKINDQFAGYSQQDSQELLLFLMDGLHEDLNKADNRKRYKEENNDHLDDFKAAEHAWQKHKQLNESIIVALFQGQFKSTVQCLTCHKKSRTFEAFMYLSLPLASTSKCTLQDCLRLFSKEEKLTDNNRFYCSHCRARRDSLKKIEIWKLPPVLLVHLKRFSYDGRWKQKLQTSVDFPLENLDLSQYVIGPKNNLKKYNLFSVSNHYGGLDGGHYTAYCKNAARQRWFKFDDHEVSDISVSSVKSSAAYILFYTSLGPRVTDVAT
In short: as §1

USP9X = USP9X (UniProt Q93008)
In short: as §1

UniProt O00487 = target: UniProt O00487
In short: as §1

Measured: log2 ratio of Biotin-Ahx-Ub-VS probe labelling

USP46, sequence (P62068 whole entry): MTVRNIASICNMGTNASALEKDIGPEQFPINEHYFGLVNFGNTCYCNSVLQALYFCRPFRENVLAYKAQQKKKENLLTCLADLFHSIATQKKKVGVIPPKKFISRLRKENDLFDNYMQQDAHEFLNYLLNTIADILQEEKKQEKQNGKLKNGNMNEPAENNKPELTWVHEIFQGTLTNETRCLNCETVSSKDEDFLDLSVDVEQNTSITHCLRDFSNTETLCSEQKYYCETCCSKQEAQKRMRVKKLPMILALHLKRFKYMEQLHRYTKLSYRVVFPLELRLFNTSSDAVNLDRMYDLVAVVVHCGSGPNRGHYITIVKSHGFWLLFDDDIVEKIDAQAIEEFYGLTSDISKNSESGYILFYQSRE
USP7, sequence (Q93009 whole entry, looked up): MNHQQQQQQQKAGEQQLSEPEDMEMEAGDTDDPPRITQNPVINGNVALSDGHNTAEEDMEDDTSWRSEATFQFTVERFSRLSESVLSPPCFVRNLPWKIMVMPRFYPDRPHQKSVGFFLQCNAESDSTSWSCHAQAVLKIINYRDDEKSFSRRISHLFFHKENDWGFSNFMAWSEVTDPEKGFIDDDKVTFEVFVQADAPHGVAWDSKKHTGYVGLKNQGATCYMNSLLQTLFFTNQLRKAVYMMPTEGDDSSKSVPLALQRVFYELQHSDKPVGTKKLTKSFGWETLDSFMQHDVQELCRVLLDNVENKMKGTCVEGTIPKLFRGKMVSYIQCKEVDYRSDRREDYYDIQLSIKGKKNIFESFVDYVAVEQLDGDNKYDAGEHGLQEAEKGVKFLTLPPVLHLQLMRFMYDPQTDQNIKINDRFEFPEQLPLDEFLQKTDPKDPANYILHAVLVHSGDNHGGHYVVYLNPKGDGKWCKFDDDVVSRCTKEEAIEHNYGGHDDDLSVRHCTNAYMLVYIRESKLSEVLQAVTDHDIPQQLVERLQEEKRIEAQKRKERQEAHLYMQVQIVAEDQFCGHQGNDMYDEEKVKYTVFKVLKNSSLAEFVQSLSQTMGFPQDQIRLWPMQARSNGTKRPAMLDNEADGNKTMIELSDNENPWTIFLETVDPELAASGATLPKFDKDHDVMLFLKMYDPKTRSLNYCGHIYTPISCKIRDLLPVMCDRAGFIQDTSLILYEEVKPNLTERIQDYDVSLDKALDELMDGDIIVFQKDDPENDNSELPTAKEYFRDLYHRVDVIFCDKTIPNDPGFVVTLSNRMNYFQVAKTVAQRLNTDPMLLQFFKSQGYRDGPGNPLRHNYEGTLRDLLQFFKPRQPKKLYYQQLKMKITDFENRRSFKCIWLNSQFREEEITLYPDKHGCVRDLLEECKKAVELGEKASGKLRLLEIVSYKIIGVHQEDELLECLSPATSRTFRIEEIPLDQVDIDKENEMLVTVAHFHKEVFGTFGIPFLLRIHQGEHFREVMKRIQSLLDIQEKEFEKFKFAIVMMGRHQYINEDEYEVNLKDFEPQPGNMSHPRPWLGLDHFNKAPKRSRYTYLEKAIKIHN
UniProt O00487, sequence (O00487 whole entry): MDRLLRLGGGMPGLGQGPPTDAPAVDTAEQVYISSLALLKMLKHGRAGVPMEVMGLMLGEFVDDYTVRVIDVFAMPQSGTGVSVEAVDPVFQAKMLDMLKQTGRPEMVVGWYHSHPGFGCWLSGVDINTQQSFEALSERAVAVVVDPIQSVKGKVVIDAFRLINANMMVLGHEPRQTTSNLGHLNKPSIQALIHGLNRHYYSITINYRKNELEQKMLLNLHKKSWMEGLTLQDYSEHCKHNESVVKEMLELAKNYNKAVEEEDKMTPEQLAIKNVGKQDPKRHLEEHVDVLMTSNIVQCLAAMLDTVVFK
USP9X, sequence (Q93008 whole entry): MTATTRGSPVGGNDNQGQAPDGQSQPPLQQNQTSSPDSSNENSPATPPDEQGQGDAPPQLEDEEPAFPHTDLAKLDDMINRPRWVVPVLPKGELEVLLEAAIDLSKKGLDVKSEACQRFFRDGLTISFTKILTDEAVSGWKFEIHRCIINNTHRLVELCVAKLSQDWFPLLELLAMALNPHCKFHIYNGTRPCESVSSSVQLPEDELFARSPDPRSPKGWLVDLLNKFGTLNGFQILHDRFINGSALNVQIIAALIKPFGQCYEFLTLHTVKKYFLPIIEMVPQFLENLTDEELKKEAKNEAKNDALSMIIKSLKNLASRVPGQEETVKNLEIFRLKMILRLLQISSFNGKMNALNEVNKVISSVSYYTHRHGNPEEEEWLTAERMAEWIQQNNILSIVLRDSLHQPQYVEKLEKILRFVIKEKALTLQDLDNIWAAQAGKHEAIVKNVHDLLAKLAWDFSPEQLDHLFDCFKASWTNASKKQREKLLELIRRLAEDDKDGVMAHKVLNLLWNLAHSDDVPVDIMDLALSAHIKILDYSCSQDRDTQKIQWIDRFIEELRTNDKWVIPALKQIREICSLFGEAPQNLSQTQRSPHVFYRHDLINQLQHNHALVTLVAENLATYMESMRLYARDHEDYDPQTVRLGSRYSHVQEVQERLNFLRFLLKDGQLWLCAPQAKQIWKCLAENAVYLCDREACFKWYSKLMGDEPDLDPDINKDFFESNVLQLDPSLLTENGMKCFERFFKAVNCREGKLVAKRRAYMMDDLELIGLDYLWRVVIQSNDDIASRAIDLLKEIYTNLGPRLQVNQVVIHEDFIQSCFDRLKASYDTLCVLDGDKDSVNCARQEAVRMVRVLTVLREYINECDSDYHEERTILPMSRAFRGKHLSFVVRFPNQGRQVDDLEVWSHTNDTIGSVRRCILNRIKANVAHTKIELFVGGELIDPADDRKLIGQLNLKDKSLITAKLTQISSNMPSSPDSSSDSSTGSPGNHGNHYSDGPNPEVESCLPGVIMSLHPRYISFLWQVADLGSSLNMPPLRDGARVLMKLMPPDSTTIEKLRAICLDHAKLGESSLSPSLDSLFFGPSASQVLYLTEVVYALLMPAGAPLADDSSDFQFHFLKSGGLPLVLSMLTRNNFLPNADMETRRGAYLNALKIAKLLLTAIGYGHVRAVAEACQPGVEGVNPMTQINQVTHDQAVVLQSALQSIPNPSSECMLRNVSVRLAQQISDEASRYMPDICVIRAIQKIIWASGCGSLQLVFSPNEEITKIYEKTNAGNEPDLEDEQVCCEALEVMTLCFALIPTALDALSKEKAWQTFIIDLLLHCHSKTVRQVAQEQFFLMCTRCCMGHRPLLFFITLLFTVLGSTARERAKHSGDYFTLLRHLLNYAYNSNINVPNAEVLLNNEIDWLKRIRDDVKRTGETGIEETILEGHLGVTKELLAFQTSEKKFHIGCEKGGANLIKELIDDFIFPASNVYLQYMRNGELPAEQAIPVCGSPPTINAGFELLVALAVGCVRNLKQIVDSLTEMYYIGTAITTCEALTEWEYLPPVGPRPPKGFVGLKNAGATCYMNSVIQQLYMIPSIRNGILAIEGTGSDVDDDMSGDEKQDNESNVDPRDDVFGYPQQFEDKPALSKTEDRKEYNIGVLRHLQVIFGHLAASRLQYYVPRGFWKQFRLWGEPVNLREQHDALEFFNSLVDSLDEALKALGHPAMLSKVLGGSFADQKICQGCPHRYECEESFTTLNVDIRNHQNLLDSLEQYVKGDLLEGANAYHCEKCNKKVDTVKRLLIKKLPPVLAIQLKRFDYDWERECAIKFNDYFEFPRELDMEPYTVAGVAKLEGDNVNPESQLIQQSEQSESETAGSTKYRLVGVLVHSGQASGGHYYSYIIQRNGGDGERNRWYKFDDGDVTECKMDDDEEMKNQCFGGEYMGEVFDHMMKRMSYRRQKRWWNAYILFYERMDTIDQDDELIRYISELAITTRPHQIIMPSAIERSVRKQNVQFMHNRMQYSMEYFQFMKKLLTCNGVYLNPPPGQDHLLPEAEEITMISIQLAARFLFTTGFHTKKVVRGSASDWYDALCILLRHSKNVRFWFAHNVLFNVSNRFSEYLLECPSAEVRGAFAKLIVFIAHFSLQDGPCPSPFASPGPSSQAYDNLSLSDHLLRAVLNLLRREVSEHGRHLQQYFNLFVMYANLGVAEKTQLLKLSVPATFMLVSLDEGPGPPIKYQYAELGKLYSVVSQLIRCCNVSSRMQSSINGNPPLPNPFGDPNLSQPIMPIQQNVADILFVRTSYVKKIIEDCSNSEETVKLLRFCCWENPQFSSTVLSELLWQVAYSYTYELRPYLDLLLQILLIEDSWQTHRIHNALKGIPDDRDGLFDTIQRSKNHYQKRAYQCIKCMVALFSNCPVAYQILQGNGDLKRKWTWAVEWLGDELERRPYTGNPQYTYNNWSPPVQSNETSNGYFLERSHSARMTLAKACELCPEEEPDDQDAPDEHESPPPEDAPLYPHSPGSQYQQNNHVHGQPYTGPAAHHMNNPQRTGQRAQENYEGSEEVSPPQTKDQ

CC(NC(=O)CCl)c1noc(Cc2ccccc2)n1 (stereo not given)
inactive: USP42 0.115 | USP46 -0.0371 | USP47 0.0165 | USP48 -0.394 | USP5 -0.388 | USP54 0.507 | USP7 -0.475 | USP8 -0.579 | USP9X -0.262 | UniProt O00487 -0.231

CC1CN(c2ccc(NC(=O)CCl)cc2)CC(C)O1 (stereo not given)
inactive: USP42 0.0421 | USP46 0.0265 | USP47 -0.557 | USP48 -0.402 | USP5 -0.0419 | USP54 0.973 | USP7 -0.186 | USP8 -0.0842 | USP9X -0.166 | UniProt O00487 -0.0932

Cc1nc(CN2CCCN(C(=O)CCl)CC2)no1.Cl
inactive: USP42 0.102 | USP46 0.0734 | USP47 -0.095 | USP48 0.261 | USP5 -0.016 | USP54 -0.482 | USP7 -0.0348 | USP8 0.237 | USP9X 0.101 | UniProt O00487 0.118

Cl.O=C(CCl)N1CCC(Cc2nccs2)C1 (stereo not given)
inactive: USP42 0.34 | USP46 0.105 | USP47 -0.538 | USP48 -0.286 | USP5 0.225 | USP54 0.476 | USP7 -0.334 | USP8 -0.208 | USP9X -0.186 | UniProt O00487 -0.1

From the supplement of paper PMC11732987, “Enantioselective OTUD7B fragment discovery through chemoproteomics screening and high-throughput optimisation” (Communications Chemistry, 2025)
